From PubChem BioAssay (NCATS)
A number with no mark means an inactive call. Cut-off read from the data, not from the text of the source: active = potency below about 10 µM; inactive = the rest.

Biological target: Lysosomal acid glucosylceramidase (Homo sapiens) (UniProt P04062)
Test: Glucocerebrosidase-p2 (AID 348)
Settings: purified GBA, blue fluorogenic substrate, 40 min
From the text: Beta-glucocerebrosidase catalyzes the hydrolysis of beta-glucocerebroside to glucose and ceramide. The inherited deficiency of beta-glucocerebrosidase results in Gaucher disease, which is characterized by a wide variety of symptoms including hepatosplenomegaly, anemia, thrombocytopenia, bony lesions and bone marrow infiltration with characteristic storage cells, known as Gaucher cells. There are also forms of the disorder affecting the central nervous system. Patients with the same genotypes can manifest with diverse clinical presentations and it is believed that improper folding and trafficking of beta-glucocerbrosidase may contribute to the phenotypes observed.
Low molecular weight molecules, acting as chaperones, may potentially restore trafficking of misfolded beta-glucocerebrosidase from the endoplasmic reticulum to the lysosomes, thereby enhancing functional lysosomal beta-glucocerebrosidase activity.
Using normal beta-glucocerebrosidase, an assay was developed to screen for small molecule inhibitors that could potentially act as molecular chaperones on the mutant forms [developed with NIH investigator Dr. Ellen Sidransky#s laboratory]. Two pro-fluorescent substrates were chosen for two screens against a small molecule library. One beta-glucocerebrosidase assay used Resorufin beta-D-Glucopyranoside (Marker Gene Technology Inc.), generating a red fluorescent product. The second assay used […] fluorescent product. The Km for the Resorufin beta-D-Glucopyranoside and Fluorescein di-beta-D-Glucopyranoside were determined to be 71.2 uM and 855 uM, respectively. The IC50 values of Conduritol B Epoxide, a known glucocerebrosidase inhibitor, were determined to be 87.5 uM and 117 uM, respectively. The use of two difference pro-fluorescent substrates in the screens helped to eliminate false positives. All compounds were screened in a titration series resulting in AC50s (e.g., IC50s or EC50s). Data normalization and AC50 calculations were accomplished using GeneData software.
NCGC Assay Protocol Summary
Both enzyme and substrate were diluted in buffer composed of 50mM citric acid/KH2PO4, 10mM sodium taurocholate and 0.01% tween-20 at pH 5.9. The final concentration of the enzyme was 0.2 nM in both assays. The compound library was titrated in 7 to 15 concentrations for the primary screens with a final concentration ranging from 0.6 nM to 50 uM. This particular assay protocol is for the "blue" substrate, and it was performed in 1536-well plate format as follows:
Blue fluorescence substrate assay:
1 uL substrate (final concentration of 80 uM)
Incubate at room temperature (RT) for 40 minutes
3 uL stop solution (1 M NaOH and 1 M glycine in water)
Read the plate in Viewlux plate reader (Ex=365(10) and Em=440(10)).
Potency is the fitted concentration of half-maximal effect.

Chain of Lysosomal acid glucosylceramidase (Homo sapiens) (P04062 whole entry, looked up): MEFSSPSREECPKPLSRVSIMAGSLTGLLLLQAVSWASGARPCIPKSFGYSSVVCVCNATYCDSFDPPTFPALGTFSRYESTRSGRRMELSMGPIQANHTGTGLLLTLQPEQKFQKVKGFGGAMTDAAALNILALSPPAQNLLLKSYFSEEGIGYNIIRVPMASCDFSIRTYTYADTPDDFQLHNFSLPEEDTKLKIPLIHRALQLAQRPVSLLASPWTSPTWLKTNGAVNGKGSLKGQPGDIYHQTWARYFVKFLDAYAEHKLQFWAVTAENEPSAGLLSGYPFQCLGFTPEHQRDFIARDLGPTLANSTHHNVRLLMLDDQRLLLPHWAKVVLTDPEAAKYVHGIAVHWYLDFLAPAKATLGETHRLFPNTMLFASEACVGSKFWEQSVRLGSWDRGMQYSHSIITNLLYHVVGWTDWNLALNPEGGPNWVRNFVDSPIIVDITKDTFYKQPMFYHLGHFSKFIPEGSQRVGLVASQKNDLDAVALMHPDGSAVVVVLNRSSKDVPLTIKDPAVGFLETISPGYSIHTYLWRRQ

SMILES | Potency [µM]
CC(C)(O)/C=C\C(=O)[C@](C)(O)[C@H]1[C@H](O)C[C@]2(C)[C@@H]3CC=C4[C@@H](C=C(O)C(=O)C4(C)C)[C@]3(C)C(=O)C[C@@]12C | > 11.4
O=C(c1ccco1)N1CCC[C@@]2(CCN(Cc3ccncc3)C2)C1 | > 11.4
CC(C)NC(=O)N1CCCC2(CCN(C(=O)Oc3ccccc3)CC2)C1 | > 11.4
CC(C)NC(=O)N1CCC2(CC1)CCN(C(=O)Oc1ccccc1)CC2 | > 11.4
CC(C)CN1CC[C@@]2(CCCN(C(=O)c3ccncc3)C2)C1 | > 11.4
O=C(Oc1ccccc1)N1CCC[C@@]2(CCN(Cc3ccccc3)C2)C1 | > 11.4
O=C(Nc1cccc(F)c1)N1CC2(CCNCC2)C1 | > 11.4
O=C(c1csnn1)N1CCC[C@@]2(CCN(Cc3ccncc3)C2)C1 | > 11.4
CS(=O)(=O)N1CCC2(CCCN(Cc3ccncc3)C2)CC1 | > 11.4
O=C(c1ccncc1)N1CCC[C@@]2(CCN(Cc3nccs3)C2)C1 | > 11.4
CN1CC[C@@]2(CCCN(C(=O)c3ccncc3)C2)C1 | > 11.4
N#Cc1ccc(CN2CCCC3(CCN(C(=O)Oc4ccccc4)CC3)C2)cc1 | > 11.4
c1cc(N2CCCC3(CCNCC3)C2)ccn1 | > 11.4
c1ccc(CN2CCCC3(CCNCC3)C2)cc1 | > 11.4
CN1CCCC2(CCN(C(=O)Oc3ccccc3)CC2)C1 | > 11.4
CN1CCC2(CC1)CCN(C(=O)Oc1ccccc1)CC2 | > 11.4
O=C(Nc1ccccc1)N1CCCC2(CCN(C(=O)Oc3ccccc3)CC2)C1 | > 11.4
CN1CCCC2(CCN(C(=O)c3ccncc3)CC2)C1 | > 11.4
COC(=O)N1CCC2(CCN(CC(C)C)CC2)CC1 | > 11.4
CC(C)c1ccc(C(c2c(O)c3ccccc3oc2=O)c2c(O)c3ccccc3oc2=O)cc1 | > 11.4

SMILES | Potency [µM]
O=C(Oc1ccccc1)N1CCC2(CCCN(Cc3nccs3)C2)CC1 | > 11.4
O=C(Nc1ccccc1)N1CC[C@@]2(CCCN(C(=O)Oc3ccccc3)C2)C1 | > 11.4
COc1ccc(NC(=O)N2CC[C@@]3(CCCN(C(=O)Oc4ccccc4)C3)C2)cc1 | > 11.4
CN1CCCC2(CCN(C(=O)c3ccco3)CC2)C1 | > 11.4
N#Cc1cccc(NC(=O)N2CC3(CCN(C(=O)Oc4ccccc4)CC3)C2)c1 | > 11.4
O=C(Nc1ccccc1)N1CC[C@@]2(CCCNC2)C1 | > 11.4
c1csc(CN2CC3(CCNCC3)C2)n1 | > 11.4
N#Cc1ccc(CN2CC3(CCNCC3)C2)cc1 | > 11.4
COc1ccc(NC(=O)N2CCC3(CC2)CCN(C(=O)Oc2ccccc2)CC3)cc1 | > 11.4
c1csc(CN2CCC3(CCNCC3)CC2)n1 | > 11.4
CN1CCN(c2ncc3ncc(=O)n(C)c3n2)CC1 | > 11.4
c1cc(CN2CCC3(CCNCC3)CC2)ccn1 | > 11.4
N#Cc1cccc(NC(=O)N2CC[C@@]3(CCCN(C(=O)Oc4ccccc4)C3)C2)c1 | > 11.4
O=C(Oc1ccccc1)N1CCC2(CC1)CN(C(c1ccccc1)c1ccccc1)C2 | > 11.4
O=C(Nc1cccc(F)c1)N1CCCC2(CCN(C(=O)Oc3ccccc3)CC2)C1 | > 11.4
O=C(O)CNCP(=O)(O)O | > 11.4
CN1CC[C@@]2(CCCN(C(=O)Oc3ccccc3)C2)C1 | > 11.4
CC(C)CN1CCCC2(CCN(C(=O)c3ccncc3)CC2)C1 | > 11.4
C[N+]1([O-])[C@@H]2CC(OC(=O)[C@@H](CO)c3ccccc3)C[C@@H]1[C@H]1O[C@H]12 (stereo not given in full) | > 11.4
c1cnc(N2CCCC3(CCNCC3)C2)nc1 | > 11.4
